Structures are written as SMILES. Values joined by “and” are separate entries in the source; they are usually repeats but may differ in a detail not shown here. Equal values may be shown once. About 610 (9.5%) of roughly 6,400 compounds were called active. Cut-off read from the data, not from the text of the source: active = activity change below about -70%; inconclusive = no clear call, values can overlap the other calls; inactive = above that. The full list was thinned out, with actives kept by preference. Some structures have more than one record in an assay (separate samples or runs), and their calls can disagree. *1 amine or outer side, *2 acyl side, *3 side chain or, on linkers, in order; H or OH if unused. Where a SMILES comes first, the peptide text is derived from it. Side-chain parts run from the residue outwards. [ ]: non-standard residue; d: D form. The star is where a group is joined. Ethylenediamine = C(CN[*:2])N[*:1]; Hyp = O=C(O)[C@@H]1C[C@@H](O)CN1; Phg = N[C@H](C(=O)O)c1ccccc1; CO = O=C([*:1])[*:2]; Bn = c1ccc(C*)cc1

The nature of the test: Toxoplasma gondii ME49Luc growth in HeLa cells, luciferase, no IFN-y, primary screen (AID 1259421). The following applies: T. gondii ME49Luc in HeLa, 72 h, stronger effect = lower value, concentration not given here.
`C[C@H](NC(=O)Cc1cc(F)cc(F)c1)C(=O)N[C@@H]1C(=O)N(C)c2ccccc2-c2ccccc21`: the activity change, negative = inhibition is -81.4% (active).
Consider `CCOC(=O)Nc1c[n+](N2CCOCC2)no1`, for which the activity change, negative = inhibition was 8.47% (inactive).
Consider `CC(NC(=O)CCc1nc2ccccc2c(=O)[nH]1)c1ccccc1` (stereo not given), for which the activity change, negative = inhibition is 4.68% (inactive).
Consider `CC12CCC3c4ccc(OC(=O)c5ccccc5)cc4CCC3C1CCC2O` (stereo not given), for which the activity change, negative = inhibition was -15.9% (inactive).
Take `OCc1cc2c(cn1)[nH]c1ccccc12`: the activity change, negative = inhibition was 12.8% (inactive).
On to `FC(F)(F)c1ccccc1-n1ccnc1`, for which the activity change, negative = inhibition is -1.27% (inactive).
Take `COc1c(N2CCNC(C)C2)c(F)cc2c(=O)c(C(=O)O)cn(C3CC3)c12` (stereo not given): the activity change, negative = inhibition is 7.25% (inactive) and -78% (active).
For the compound `C=CC(C)(C)c1cc(/C=C/C(=O)c2ccc(O)cc2)c(OC)cc1O`, the activity change, negative = inhibition is 187% (inactive).
The result for `CC(=O)N[C@@H](CSC/C=C(\C)CC/C=C(\C)CCC=C(C)C)C(=O)O` reads 7.49% (inactive); that for `O/N=C/c1ccc(-c2ccc(O)c(F)c2)c(Cl)c1O`, -85.3% (active); that for `O=C(O)CCNC(=O)c1ccc(N=Nc2ccc(O)c(C(=O)O)c2)cc1`, 22.4% (inactive).
Regarding `COc1ccc(C[C@H](C)NC[C@@H](O)c2ccc(O)c(NC=O)c2)cc1`, the activity change, negative = inhibition is 14.6% (inactive) and 0.747% (inactive).
On to `C[C@@H]1O[C@@H](Oc2c(-c3cc(O)c(O)c(O)c3)oc3cc(O)cc(O)c3c2=O)[C@@H](O)[C@H](O)[C@H]1O`, for which the activity change, negative = inhibition is 8.81% (inactive).
`OC[C@H]1O[C@@H](n2cnc3c(NCc4ccco4)ncnc32)[C@H](O)[C@@H]1O`: the activity change, negative = inhibition was -71.9% (active).
As for `c1cncc(CN2CCC(n3ncc4c(N5CCOCC5)nc(-c5ccc6[nH]ccc6c5)nc43)CC2)c1`, the activity change, negative = inhibition is -77.6% (active).
On to `CCO[C@H]1OC(=O)C[C@@H]1NC(=O)[C@@H]1CCCN1C(=O)[C@@H](NC(=O)c1ccc(N)c(Cl)c1)C(C)(C)C`, for which the activity change, negative = inhibition is 3.07% (inactive).
As for `O=c1[nH]cnc2nc[nH]c12`, the activity change, negative = inhibition was 7.14% (inactive).
For `COc1cc2c(cc1OC)CC(=O)N(CCCN(C)C[C@@H]1Cc3cc(OC)c(OC)cc31)CC2` the value was 13.9% (inactive).
With `CC(=O)O[C@H]1C[C@@]2(C)[C@@H](C[C@@H](O)[C@H]3[C@@]4(C)CC[C@@H](O)[C@@H](C)C4CC[C@@]32C)/C1=C(/CCC=C(C)C)C(=O)O` (stereo not given in full), the activity change, negative = inhibition was -17.8% (inactive).
For `CCN(CC)CCCCC(NC(=O)c1ccc([N+](=O)[O-])cc1)c1ccccc1` (stereo not given) the value was 34.1% (inactive).
As for `OC[C@@]1(O)OC[C@@H](O)[C@@H](O)[C@@H]1O`, the activity change, negative = inhibition was 7.13% (inactive).
As for `c1ccc(-c2nn3c(c2-c2ccnc4cc(OCCN5CCOCC5)ccc24)CCC3)nc1`, the activity change, negative = inhibition is -32.4% (inactive).
As to `O=C(Cc1ccccc1)Nc1nc2ccc(Cl)cc2c2nc(-c3ccco3)nn12`, the activity change, negative = inhibition was 2.82% (inactive) and 3.45% (inactive).
For `CS(=O)(=O)c1ccc(Cn2c3c(c4cc(F)cc(F)c42)CCCC3CC(=O)O)cc1` (stereo not given), the activity change, negative = inhibition is 1.13% (inactive) and 1.18% (inactive).
For `COc1c(-c2coc3cc4c(cc3c2=O)CC(OC(C)=O)C(C)(C)O4)ccc2c1C=CC(C)(C)O2` (stereo not given), the activity change, negative = inhibition is -72.4% (active).
Take `CC(=O)OCC(=O)[C@@]1(O)CCC2C3CCC4=CC(=O)C=C[C@]4(C)[C@@]3(F)[C@@H](O)C[C@@]21C` (stereo not given in full): the activity change, negative = inhibition is -18.2% (inactive).
The result for `CCCCCCc1ccc(O)cc1O` reads 10.9% (inactive); that for `COc1ccc(-c2cc(=O)c3c(O)cc(O)cc3o2)cc1`, 127% (inactive).
On to `C=C[C@@]1(C)CC(=O)[C@]2(O)[C@@]3(C)[C@@H](O)CCC(C)(C)[C@@H]3[C@H](O)[C@H](OC(=O)CCCN3CCN(C)CC3)[C@@]2(C)O1`, for which the activity change, negative = inhibition was -10.4% (inactive).
The result for `Nc1cc(C(F)(F)F)c(-c2cc(N3CCOCC3)nc(N3CCOCC3)n2)cn1` reads -70.3% (active).
On to `C#CC1(O)CCC2C3CCC4=Cc5oncc5CC4(C)C3CCC21C` (stereo not given), for which the activity change, negative = inhibition was -93.9% (active).
As for `NS(=O)(=O)c1cc2c(cc1Cl)NC(C1CC3C=CC1C3)NS2(=O)=O` (stereo not given), the activity change, negative = inhibition is -95.9% (active).
`C[C@H](/C=C/[C@H](C)C(C)(C)O)[C@H]1CC[C@H]2/C(=C/C=C3C[C@@H](O)C[C@H](O)C3)CCC[C@]12C`: the activity change, negative = inhibition was 20.9% (inactive).
Consider `CCOc1ccc(Nc2nc(-c3c(C)nc4ccccn34)cs2)cc1`, for which the activity change, negative = inhibition was -74% (active).
The result for `O=c1[nH]cnc2c1cnn2[C@@H]1O[C@H](CO)[C@H](O)C1O` (stereo not given in full) reads 19.3% (inactive); that for `O=C(Cc1ccccc1)NO`, -1.4% (inactive); that for `COc1ccc([C@@H]2Sc3ccccc3NC(=O)[C@@H]2O)cc1`, 11.7% (inactive).
Regarding `NCCCC[C@@H]1NC(=O)[C@@H](Cc2c[nH]c3ccccc23)NC(=O)[C@H](c2ccccc2)NC(=O)[C@@H]2C[C@@H](OC(=O)NCCN)CN2C(=O)[C@H](Cc2ccccc2)NC(=O)[C@H](Cc2ccc(OCc3ccccc3)cc2)NC1=O` (cyclo([Hyp]([CO-Ethylenediamine])[Phg][dW]KY(Bn)F)), the activity change, negative = inhibition was 9.07% (inactive).
In the case of `CC(C)=CCc1c(O)cc2oc(C)cc(=O)c2c1O`, the activity change, negative = inhibition is 1.96% (inactive).
Regarding `C[C@H]1CN(C[C@H](Cc2ccccc2)C(=O)NCC(=O)O)CC[C@@]1(C)c1cccc(O)c1`, the activity change, negative = inhibition is 4.96% (inactive).
On to `c1ccc(C(NCCNC(c2ccccc2)c2ccccc2)c2ccccc2)cc1`, for which the activity change, negative = inhibition is -24.5% (inactive) and -4.76% (inactive).
For `Cc1ccc([N+](=O)[O-])cc1S(=O)(=O)N(C)C`, the activity change, negative = inhibition is 16.2% (inactive) and 6.9% (inactive).
The result for `CCCCCCCCN1C(=O)C(C(C)=O)=C(C)C1(C)O` (stereo not given) reads 12.4% (inactive); that for `CCC(C)[C@H]1O[C@]2(C=C[C@@H]1C)C[C@@H]1C[C@@H](C/C=C(\C)[C@@H](OC3C[C@H](OC)C(O[C@H]4C[C@H](OC)[C@@H](NC(C)=O)[C@H](C)O4)[C@H](C)O3)[C@@H](C)/C=C/C=C3\CO[C@@H]4[C@H](O)C(C)=C[C@@H](C(=O)O1)[C@]34O)O2` (stereo not given in full), -6.74% (inactive).
For `O=c1[nH]c(=O)c2cn[nH]c2[nH]1` the value was -8.15% (inactive).
Regarding `CN1CCN(C2Cc3ccccc3Sc3ccc(Cl)cc32)CC1` (stereo not given), the activity change, negative = inhibition was 7.98% (inactive).
As to `Cc1ncc(-c2ccnc(Nc3ccc(S(C)(=O)=O)cc3)n2)n1C(C)C`, the activity change, negative = inhibition is -84.5% (active).
With `CCCCCCCCN=c1ccn(CCCCCCCCCCn2ccc(=NCCCCCCCC)cc2)cc1`, the activity change, negative = inhibition was -74.7% (active).
In the case of `OCCn1cc(-c2ccc3c(c2)CC/C3=N\O)c(-c2ccncc2)n1`, the activity change, negative = inhibition was -63.9% (inactive) and -44.3% (inactive).
For `COc1cc(C)c2c(c1C=O)Oc1c(c(C)c(O)c3c1C(O)OC3=O)OC2=O` (stereo not given), the activity change, negative = inhibition was -5.42% (inactive).
For the compound `Nc1nc(Cl)nc2c1ncn2[C@H]1C[C@H](O)[C@@H](CO)O1`, the activity change, negative = inhibition is -37.2% (inactive).
For `C=C[C@@]1(C)CC(=O)[C@@]2(O)[C@](C)(O1)[C@@H](O)[C@@H](O)C1C(C)(C)CC[C@H](O)[C@@]12C` (stereo not given in full) the value was 11.2% (inactive).
For `Nc1cccc2c(=O)[nH][nH]c(=O)c12`, the activity change, negative = inhibition was 7.31% (inactive).
For `COc1c(C)c2c(c(O)c1C/C=C(\C)CCC(=O)OCCN1CCOCC1)C(=O)OC2` the value was -75.2% (active) and -92% (active); for `Cc1nc(N)sc1-c1ccnc(Nc2ccc(N3CCOCC3)cc2)n1`, -80.3% (active); for `COCC(=O)NC/C=C/c1ccc2ncnc(Nc3ccc(Oc4ccc(C)nc4)c(C)c3)c2c1`, -85.5% (active).
The result for `CCCCCCCCCCCCCCCCCCOC[C@H](COP(=O)(O)OCC[N+](C)(C)C)OC` reads 5.04% (inactive).
Take `CN(C)CCCCC(=O)Nc1ccc(NC(=S)NC(=O)c2ccc(C(C)(C)C)cc2)cc1`: the activity change, negative = inhibition was 78.2% (inactive).
For `CN(CC(=O)O)C(=N)N` the value was 15.6% (inactive).
For `O=C(O)c1ccc(-c2ccc3cc(O)c(C45CC6CC(CC(C6)C4)C5)cc3c2)cc1`, the activity change, negative = inhibition is -2.82% (inactive).
As to `Nc1nc2c(sc(=O)n2[C@@H]2O[C@H](CO)[C@@H](O)[C@H]2O)c(=O)[nH]1`, the activity change, negative = inhibition was -8.34% (inactive).
For the compound `NC(N)=NC(=O)c1cnccn1`, the activity change, negative = inhibition was 11.4% (inactive).
Take `CCOCc1nc2c(N)nc3ccccc3c2n1CC(C)(C)O`: the activity change, negative = inhibition was 18.1% (inactive).
For `CC1(C)CC[C@]2(C(=O)O)CC[C@]3(C)C(=CCC4[C@@]5(C)CC[C@@H](O)C(C)(C)C5CC[C@]43C)C2C1` (stereo not given in full), the activity change, negative = inhibition was 10.1% (inactive).
The result for `COC(F)(F)C(Cl)Cl` reads 19.6% (inactive); that for `COc1cc(/C=C(\C#N)C(N)=O)cc(CSc2nc3ccccc3s2)c1O`, -5% (inactive).
Turning to `Cl/C(=C/n1cncn1)c1ccc(Cl)cc1Cl`, the activity change, negative = inhibition is -5.43% (inactive).
The result for `O=C1OC(=O)C2C3CCC(O3)C12` (stereo not given) reads -85.1% (active).
In the case of `COc1cc2c(cc1OC)C(C(C(=O)N(CCc1ccc(OC)c(OC)c1OC)CCc1ccc(OC)c(OC)c1OC)c1ccccc1)=NCC2` (stereo not given), the activity change, negative = inhibition is 23.5% (inactive).
The result for `CC1C(=O)C(=O)[C@@H]2O[C@@H]2C1=O` (stereo not given in full) reads 7.42% (inactive); that for `C[C@@H]1CC2C3CCC4=CC(=O)C=C[C@]4(C)[C@@]3(F)[C@@H](O)C[C@]2(C)[C@@]1(O)C(=O)CO` (stereo not given in full), -4.17% (inactive).
Regarding `CCc1nc(-c2cccc(C)c2)c(-c2ccnc(NC(=O)c3ccccc3)c2)s1`, the activity change, negative = inhibition was -91.2% (active).
For `OCCN1CCN(CCCN2c3ccccc3Sc3ccc(Cl)cc32)CC1`, the activity change, negative = inhibition is -81% (active).
The result for `CN(C)C1CCN(C(=O)c2ccc(NC(=O)Nc3ccc(-c4nc(N5CCOCC5)nc(N5CCOCC5)n4)cc3)cc2)CC1` reads -1.91% (inactive); that for `COc1cc([C@@H]2c3cc4c(cc3C(OC3O[C@@H]5COC(C)O[C@H]5[C@H](O)[C@H]3O)C3COC(=O)[C@@H]32)OCO4)cc(OC)c1O` (stereo not given in full), -0.506% (inactive).

Values taken from PubChem BioAssay AID1259421 (Broad Institute, 2018).
